# Results taken from PubChem BioAssay.
# Molecular target: Alpha-bungarotoxin (Bungarus multicinctus) (UniProt P60615)
# Test: compounds binding labelled alpha-BTX control protein – biochemical, small-molecule microarray, Alexa647 label, 635/667 nm fluorescence, artefact control for SMM control protein annotation, profiling panel (AID 1117)
# Conditions: alpha-BTX-A647 binding fluorescence, higher = more signal
# Alpha-bungarotoxin (Bungarus multicinctus), sequence (P60615 whole entry, looked up): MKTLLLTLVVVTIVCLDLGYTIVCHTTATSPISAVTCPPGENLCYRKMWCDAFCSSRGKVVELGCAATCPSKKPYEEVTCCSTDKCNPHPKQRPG
row,SMILES,composite z-score
1,C=CCC(OC(C)=O)[C@@H]1[C@@H](N(Cc2cccc3ccccc23)C(=O)c2cccc3ccccc23)c2cc(OCCCO)ccc2N1C(=O)Cc1ccc2ccccc2c1 (stereo partly specified),-0.424
2,COc1ccc(C(O)C2C=CC3C(=O)N(C)C(=O)C3N2Nc2ccc([N+](=O)[O-])cc2[N+](=O)[O-])cc1OCc1ccccc1 (stereo unspecified),1.5
3,COCCOC(=O)N1C(=O)[C@@]2(c3cc(C#CCC(C(=O)OC)C(=O)OC)ccc31)[C@H](C(=O)N1CCc3cc(OC)c(OC)cc3C1)[C@H]1C(=O)O[C@H](c3ccccc3)[C@H](c3ccccc3)N1[C@@H]2c1ccc(O)cc1,0.906
4,C=CCNC(=O)[C@@H]1[C@H]2C(=O)O[C@H](c3ccccc3)[C@H](c3ccccc3)N2[C@H](c2ccc(O)cc2)[C@@]12C(=O)Nc1ccc(C#CC3(O)CCCCCC3)cc12,-0.243
5,COCCOC(=O)N1C(=O)[C@@]2(c3ccccc31)[C@H](C(=O)N1CCCCCCC1)[C@H]1C(=O)O[C@H](c3ccccc3)[C@H](c3ccccc3)N1[C@@H]2c1ccc(O)cc1,3.37
6,N#Cc1ccc(C(O)C2C=CC3C(=O)NC(=O)C3N2Nc2ccccn2)cc1 (stereo unspecified),0.617
7,CC(C)C[C@H]1NC(=O)[C@@]23C(=O)N[C@@H](Cc4ccccc4)C2[C@H](C)[C@@]2(C)O[C@H]2C3/C=C/C/C=C\CNC(=O)[C@@H]2CCCN2C1=O (stereo partly specified),0.288
8,CCCC[C@@H]1C[C@H]1[C@@H](NC(=O)Cc1ccccc1)c1ccc(Cl)cc1,2.14
9,NC(=O)N1C(=O)C2C(C1=O)C1C=C(CCCO)C2C(c2ccc(CN3CCCC3)cc2)N1Cc1cccc(OC(F)(F)F)c1 (stereo unspecified),0.546
10,CCOC(=O)C[C@H]1[C@H](OC(=O)c2ccc(C(=O)c3ccccc3)cc2)[C@@H](NC(=O)c2ccc3ccccc3c2)c2cc(OCCCO)ccc2N1C(=O)c1ccc2ccccc2n1,0.898
11,O=C1NC(=O)C2C1C=CC(C(O)c1ccc(F)cc1)N2Nc1ccccn1 (stereo unspecified),0.349
12,COc1ccc([Si](C)(C)[C@H]2[C@H](CC(=O)N3Cc4ccccc4C[C@H]3CO)O[C@@]3(C(=O)N(Cc4cccc(N5C(=O)c6cccc7cccc5c67)c4)c4ccccc43)[C@@H]2C)cc1,2.33
13,COC(=O)[C@@]1(Cc2ccccc2)[C@@H]2[C@@H](CC(=O)[C@H]2CC(=O)C(=O)N(C)C)CN1C(=O)c1ccccc1,0.43
14,COC(=O)[C@]1(CO)N=C(c2ccc(OCCCO)cc2)O[C@@H]1c1ccccc1CN=[N+]=[N-],-0.0756
15,CC(C)CNC(=O)[C@@H]1c2ccccc2C(=O)N(C(C)C)[C@H]1c1ccc(CO)cc1,-0.75
16,Cc1c(NC(=O)/C(C#N)=C/c2ccc(Cl)cc2)c(=O)n(-c2ccccc2)n1C,0.766
17,O=C1c2ccccc2[C@](Cc2ccccc2I)(C(=O)O)[C@H](c2ccc(CO)cc2)N1Cc1ccccc1,2.38
18,CCC[C@@H]1C=C(C(=O)OCC)[C@H](c2ccccc2)N1S(=O)(=O)c1ccc(C)cc1,1.26
19,COCCOC(=O)N1C(=O)[C@@]2(c3cc(C#CCC(C(=O)OC)C(=O)OC)ccc31)[C@H](c1ccc(OCCO)cc1)N1[C@H](c3ccccc3)[C@H](c3ccccc3)OC(=O)[C@H]1[C@@H]2C(=O)N1CCCCCCC1,2.32
20,CCOC(=O)C[C@H]1[C@H](OC(=O)c2ccc(-c3ccccc3)cc2)[C@@H](NC(=O)CC(C)C)c2cc(OCCCO)ccc2N1C(=O)Cc1ccc(OC)cc1,0.446
21,COCCOC(=O)N1C(=O)[C@@]2(c3cc(C#CCC(C(=O)OC)C(=O)OC)ccc31)[C@H](C(N)=O)[C@H]1C(=O)O[C@H](c3ccccc3)[C@H](c3ccccc3)N1[C@@H]2c1ccc(OCCO)cc1,1.44
22,C=CCC(OC(C)=O)[C@@H]1[C@@H](N(Cc2ccc(-c3cccc(C(F)(F)F)c3)o2)C(=O)c2cccc3ccccc23)c2cc(OCCCO)ccc2N1C(=O)c1ccc2ccccc2c1 (stereo partly specified),0.108
23,COC(=O)[C@@]1(Cc2ccccc2)[C@H]2c3cc(C(=O)N4CCCC4)n(Cc4ccc(C(F)(F)F)nc4)c3C[C@H]2CN1C(=O)c1ccccc1,1.56
24,C=CC[C@@]1(C(=O)O)N=C(c2ccc(OCCCO)cc2)O[C@@H]1c1ccccc1CN=[N+]=[N-],0.974
25,COc1ccc([Si](C)(C)[C@H]2[C@H](CCn3cc([C@H](O)c4ccccc4)nn3)O[C@@]3(C(=O)N(C)c4c(Br)cc(C)cc43)[C@@H]2C)cc1,0.14
26,CC1(C)OC[C@@]23C=C(Br)[C@@H](C[C@H]12)[C@@]1(CO1)C3=O,0.179

# Molecular target: Albumin (Bos taurus) (UniProt P02769)
# Test: compounds binding labelled BSA control protein – biochemical, small-molecule microarray, Alexa647 label, 635/667 nm fluorescence, artefact control for SMM control protein annotation, profiling panel (AID 1118);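 further: score merges 667 nm emission intensity and signal-to-noise per printed compound spot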
# Conditions: BSA-A647 binding, fluorescence 635 nm, higher = more signal
# Albumin (Bos taurus), sequence (P02769 whole entry, looked up): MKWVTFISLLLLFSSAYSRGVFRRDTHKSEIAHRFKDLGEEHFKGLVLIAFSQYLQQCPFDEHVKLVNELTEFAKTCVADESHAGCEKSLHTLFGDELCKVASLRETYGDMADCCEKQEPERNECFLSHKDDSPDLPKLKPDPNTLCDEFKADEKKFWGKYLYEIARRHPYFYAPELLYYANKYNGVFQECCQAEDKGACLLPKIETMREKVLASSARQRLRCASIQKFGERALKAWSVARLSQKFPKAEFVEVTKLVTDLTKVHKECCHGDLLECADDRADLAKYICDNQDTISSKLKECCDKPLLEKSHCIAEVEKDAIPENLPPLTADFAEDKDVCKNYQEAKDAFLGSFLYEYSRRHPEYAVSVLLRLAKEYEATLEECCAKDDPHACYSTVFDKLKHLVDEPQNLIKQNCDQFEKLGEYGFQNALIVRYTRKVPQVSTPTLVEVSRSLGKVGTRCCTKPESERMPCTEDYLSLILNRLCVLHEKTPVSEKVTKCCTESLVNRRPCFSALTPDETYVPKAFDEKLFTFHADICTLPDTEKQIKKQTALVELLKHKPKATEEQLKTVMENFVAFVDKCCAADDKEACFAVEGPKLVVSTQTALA
row,SMILES,composite z-score
1,CCN(CC)c1ccc(N2CC=CC34O[C@@H]5C=CCOC(=O)[C@@H]5[C@H]3C(=O)N(CCO)[C@@H]4C2=O)cc1 (stereo partly specified),-0.869
2,CCOC(=O)C1=CC[C@@H](c2ccccc2)N(S(=O)(=O)C[Si](C)(C)C)[C@H]1c1ccccc1,0.873
3,CN(C)CCCC[C@@H]1NC(=O)[C@@H]2C[C@H](C(=O)NCc3ccc(F)cc3)[C@H](c3ccc(O)cc3)N2C1=O,-0.16
4,C=CCOC(=O)[C@H]1[C@@H]2C(=O)O[C@@H](c3ccccc3)[C@@H](c3ccccc3)N2[C@@H](c2ccc(OCCOC(=O)[C@@H]3C[C@@H]4C(=O)N[C@@H](CC(C)C)C(=O)N4[C@@H]3c3ccc(O)cc3)cc2)[C@]12C(=O)Nc1ccc(I)cc12,0.822
5,COCCCNC(=O)[C@@H]1c2ccccc2C(=O)N(C2CCCCC2)[C@H]1c1ccc(CO)cc1,-0.527
6,CN(C)CCCC[C@@H]1NC(=O)[C@H]2C[C@@H](C(=O)NCc3ccc(F)cc3)[C@@H](c3ccc(O)cc3)N2C1=O,-0.734
7,COc1ccc(C#Cc2ccc3c(c2)[C@]2(C(=O)N3)[C@H](C(=O)Nc3nc4ccccc4s3)[C@H]3C(=O)O[C@H](c4ccccc4)[C@H](c4ccccc4)N3[C@@H]2c2ccc(OCCO)cc2)cc1,0.789
8,C=CCC(OC(C)=O)[C@@H]1[C@@H](N(Cc2ccc(-c3cccc(C(F)(F)F)c3)o2)C(=O)c2cccc3ccccc23)c2cc(OCCCO)ccc2N1C(=O)c1ccc2ccccc2n1 (stereo partly specified),-0.197
9,C[N+](C)(C)CCCC[C@@H]1NC(=O)[C@H]2C[C@@H](C(=O)NCCCCCNC(=O)CS)[C@@H](c3ccc(O)cc3)N2C1=O,0.896
10,C=CCC(OC(C)=O)[C@@H]1[C@@H](N(Cc2cccc3ccccc23)C(=O)c2cccc3ccccc23)c2cc(OCCCO)ccc2N1C(=O)Cc1ccc2ccccc2c1 (stereo partly specified),-0.351
11,COc1ccc(C(O)C2C=CC3C(=O)N(C)C(=O)C3N2Nc2ccc([N+](=O)[O-])cc2[N+](=O)[O-])cc1OCc1ccccc1 (stereo unspecified),0.747
12,COCCOC(=O)N1C(=O)[C@@]2(c3cc(C#CCC(C(=O)OC)C(=O)OC)ccc31)[C@H](C(=O)N1CCc3cc(OC)c(OC)cc3C1)[C@H]1C(=O)O[C@H](c3ccccc3)[C@H](c3ccccc3)N1[C@@H]2c1ccc(O)cc1,-0.129
13,C=CCNC(=O)[C@@H]1[C@H]2C(=O)O[C@H](c3ccccc3)[C@H](c3ccccc3)N2[C@H](c2ccc(O)cc2)[C@@]12C(=O)Nc1ccc(C#CC3(O)CCCCCC3)cc12,-0.277
14,COCCOC(=O)N1C(=O)[C@@]2(c3ccccc31)[C@H](C(=O)N1CCCCCCC1)[C@H]1C(=O)O[C@H](c3ccccc3)[C@H](c3ccccc3)N1[C@@H]2c1ccc(O)cc1,0.816
15,N#Cc1ccc(C(O)C2C=CC3C(=O)NC(=O)C3N2Nc2ccccn2)cc1 (stereo unspecified),0.95
16,CC(C)C[C@H]1NC(=O)[C@@]23C(=O)N[C@@H](Cc4ccccc4)C2[C@H](C)[C@@]2(C)O[C@H]2C3/C=C/C/C=C\CNC(=O)[C@@H]2CCCN2C1=O (stereo partly specified),0.773
17,CCCC[C@@H]1C[C@H]1[C@@H](NC(=O)Cc1ccccc1)c1ccc(Cl)cc1,1.1
18,NC(=O)N1C(=O)C2C(C1=O)C1C=C(CCCO)C2C(c2ccc(CN3CCCC3)cc2)N1Cc1cccc(OC(F)(F)F)c1 (stereo unspecified),0.0639
19,CCOC(=O)C[C@H]1[C@H](OC(=O)c2ccc(C(=O)c3ccccc3)cc2)[C@@H](NC(=O)c2ccc3ccccc3c2)c2cc(OCCCO)ccc2N1C(=O)c1ccc2ccccc2n1,0.544
20,O=C1NC(=O)C2C1C=CC(C(O)c1ccc(F)cc1)N2Nc1ccccn1 (stereo unspecified),0.691
21,COc1ccc([Si](C)(C)[C@H]2[C@H](CC(=O)N3Cc4ccccc4C[C@H]3CO)O[C@@]3(C(=O)N(Cc4cccc(N5C(=O)c6cccc7cccc5c67)c4)c4ccccc43)[C@@H]2C)cc1,-0.0311
22,COC(=O)[C@@]1(Cc2ccccc2)[C@@H]2[C@@H](CC(=O)[C@H]2CC(=O)C(=O)N(C)C)CN1C(=O)c1ccccc1,0.579
23,COC(=O)[C@]1(CO)N=C(c2ccc(OCCCO)cc2)O[C@@H]1c1ccccc1CN=[N+]=[N-],-0.421
24,CC(C)CNC(=O)[C@@H]1c2ccccc2C(=O)N(C(C)C)[C@H]1c1ccc(CO)cc1,0.121
25,Cc1c(NC(=O)/C(C#N)=C/c2ccc(Cl)cc2)c(=O)n(-c2ccccc2)n1C,0.87
26,O=C1c2ccccc2[C@](Cc2ccccc2I)(C(=O)O)[C@H](c2ccc(CO)cc2)N1Cc1ccccc1,0.48
27,CCC[C@@H]1C=C(C(=O)OCC)[C@H](c2ccccc2)N1S(=O)(=O)c1ccc(C)cc1,0.854
28,COCCOC(=O)N1C(=O)[C@@]2(c3cc(C#CCC(C(=O)OC)C(=O)OC)ccc31)[C@H](c1ccc(OCCO)cc1)N1[C@H](c3ccccc3)[C@H](c3ccccc3)OC(=O)[C@H]1[C@@H]2C(=O)N1CCCCCCC1,0.256
29,CCOC(=O)C[C@H]1[C@H](OC(=O)c2ccc(-c3ccccc3)cc2)[C@@H](NC(=O)CC(C)C)c2cc(OCCCO)ccc2N1C(=O)Cc1ccc(OC)cc1,0.593
30,COCCOC(=O)N1C(=O)[C@@]2(c3cc(C#CCC(C(=O)OC)C(=O)OC)ccc31)[C@H](C(N)=O)[C@H]1C(=O)O[C@H](c3ccccc3)[C@H](c3ccccc3)N1[C@@H]2c1ccc(OCCO)cc1,0.483
